Screening results (PubChem BioAssay)
An excerpt weighted towards active compounds, which were near 3.1% of everything screened.
Peg3 prom inh: reduces Peg3 promoter-driven luciferase expression in HeLa. HeLa PEG-Prom luciferase reporter, luminescence, overnight. inhibition, % at 20 µM. 1.7% of 360,000 active;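 active means inhibition of at least 50% at 20 µM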
KKLEB tox: counter-screen for CF NF-kB inhibitors: cytotoxicity; KKLEB CF airway cells viability, ATPlite luminescence, overnight; stronger effect = lower value; cells stimulated with P. aeruginosa culture filtrate; activity change (cytotoxicity), % at 5 µM; 0.36% of 360,000 active; AID 602141;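 active means corrected activity change at or below -50% at 5 µM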
ABHD5-PLIN5 inh: ABHD5-PLIN5 protein interaction inhibition; Q00G26+Q8WTS1; Split G. princeps luciferase complementation, luminescence, 4 h; inhibition, % at 4 µM; 0.78% of 360,000 active; AID 602281;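 active means inhibition above the mean inhibition across every tested compound plus 3 SD, cut at about 22% in these data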
HIF-2a inh: HIF-2a inhibition | 786-0 RCC cells HIF-2a reporter, luciferase luminescence, overnight | inhibition, % at 18.8 µM | 0.72% of 360,000 active | AID 624352;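 active means inhibition of the luminescence signal of 40% or more relative to plate controls, in a single-dose primary screen at 18.75 µM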
CF NFkB inh: inhibitors of cystic fibrosis induced NF-kB | KKLEB NF-kB-GFP reporter, PAF-induced, GFP fluorescence overnight | inhibition, % at 5 µM | 0.86% of 360,000 active | AID 588850;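 active means at least 50% inhibition at 5 µM, scaled per plate between neutral and stimulator controls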;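 further: PAF is a Pseudomonas aeruginosa culture filtrate used as stimulus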
MITF TRPM1 inh: reduces MITF-dependent TRPM1 promoter luciferase signal. SK-MEL-5 TRPM1 promoter luciferase, 24 h. inhibition, % at 12.5 µM. 0.83% of 330,000 active. AID 488899;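 active means mean inhibition across replicates of 60% or more, whatever share of single replicates reaches that level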
Of the large screens only hits and unclear results are named; the others gave an inactive call.

CCN(CC)S(=O)(=O)c1cc(OC)ccc1N=Nc1ccc(O)c2ncccc12	MITF TRPM1 inh 71
CC1(C2CC2)NC(=O)N(CC(=O)N2CCN(c3cccc(C(F)(F)F)c3)CC2)C1=O (centres undefined)	none
CN1C(=O)/C(=C\c2cc(N=Nc3ccccc3)ccc2O)SC1=S	CF NFkB inh 50
CC(CCc1ccccc1)NC(=O)COC(=O)c1ccc([N+](=O)[O-])cc1 (centres undefined)	none
O=C(COC(=O)c1ccc([N+](=O)[O-])o1)Nc1ccc(N2CCOCC2)cc1	none
COc1ccc2nc(N=Nc3ccc(O)c4ccccc34)sc2c1	MITF TRPM1 inh 75
Cc1ccc(-c2ccc(/C=C3\C(=O)ON=C3c3ccccc3)o2)c([N+](=O)[O-])c1	Peg3 prom inh 97, HIF-2a inh 95, CF NFkB inh 52
Oc1ccc(/C=N/Nc2ccnc3cc(Cl)ccc23)cc1O	Peg3 prom inh 74.0
CCOC(=O)C1=C(COC(=O)C2CC(=O)N(c3ccc(CC)cc3)C2)NC(=O)NC1C (centres undefined)	none
Cc1ccc(C23CC4CC(CC(C(N)=O)(C4)C2)C3)cc1	none
O=C(N/N=C/c1ccc(O)cc1)c1[nH]c2ccc(Br)cc2c1-c1ccccc1	CF NFkB inh 57.6, MITF TRPM1 inh 62.9
CCN1CCN(c2ccc(S(=O)(=O)N3CCCCC3)cc2NC(=O)c2ccc([N+](=O)[O-])o2)CC1	MITF TRPM1 inh 95
Cc1cc(NC(=O)CCc2ccc(-c3ccccc3)o2)no1	none
CN=c1scc(-c2ccccc2F)n1/N=C/c1ccc(O)c(O)c1O	MITF TRPM1 inh 86
COc1ccc2oc3cc(C)[n+]([O-])c(-c4ccc(Br)cc4)c3c2c1	none
CS(=O)(=O)c1ccc(C(=O)OCC(=O)NC(=O)C2COc3ccccc3O2)cc1[N+](=O)[O-] (centres undefined)	none
O=C(Nc1ccc(NC(=O)c2cc3ccccc3o2)cc1)c1ccco1	Peg3 prom inh 63
OC[C@@H]1[C@@H](c2ccc(Cl)cc2)C(c2ccc(F)cc2)=NN1c1ccccc1	Peg3 prom inh 84.7
COc1ccc(C(=O)NN(C)c2nc(C(F)(F)F)nc3ccccc23)cc1	CF NFkB inh 75
Fc1ccc(-c2nnsc2Sc2ccccn2)cc1	none
Clc1ccc(C2=NN(c3ccccc3)C(c3ccco3)C2)cc1 (centres undefined)	none
Cc1c(C#N)c(NC(=O)CCl)n(Cc2ccccc2)c1C	Peg3 prom inh 53, MITF TRPM1 inh 81
CCOc1ccc(N=Nc2ccc(O)c3ncccc23)cc1	MITF TRPM1 inh 70
CCN1C(=O)/C(=C/N(C)C)c2ccccc21	Peg3 prom inh 57.4
O=C(c1ccoc1)N1CCN(c2cc(-c3ccco3)nc3cc(-c4ccccc4)nn23)CC1	Peg3 prom inh 74 (no result: MITF TRPM1 inh)
COc1ccc(CNCCC(c2ccc(OC(C)C)cc2)c2ccccc2OC)cc1OC (centres undefined)	Peg3 prom inh 87, MITF TRPM1 inh 66
CCC(=O)N1CCN(c2ccc(NC(=O)c3cc4ccccc4o3)cc2Cl)CC1	Peg3 prom inh 108
CN(C/C=C/c1ccccc1[N+](=O)[O-])Cc1ccccc1	none
O=C(CSc1nc2ncc(Br)cc2[nH]1)Nc1ccccc1-c1ccccc1	Peg3 prom inh 53
CC(=O)C(=Cc1cn(-c2ccccc2)nc1-c1ccccc1)C(C)=O	none
CCN1CCCC1CNC(=O)c1ccc2c(c1)NC(=O)/C(=C\c1ccccc1Cl)S2 (centres undefined)	none (no result: MITF TRPM1 inh)
CNC(=O)CC1C(=O)N(c2ccc(OC)cc2)C(=S)N1NC(=O)c1cccc(F)c1 (centres undefined)	Peg3 prom inh 69 (no result: MITF TRPM1 inh)
COc1ccc(-c2nc(-c3ccc(NC(=O)c4ccc(Br)o4)cc3)no2)cc1OC	Peg3 prom inh 54
CCOC(=O)c1c(NC(=O)CSc2nc3ccc(OC)cc3[nH]2)sc2c1CC(C)(C)NC2(C)C	Peg3 prom inh 91
O=[N+]([O-])c1ccc(CSC2=NCCS2)cc1	none
COc1ccccc1CNC(=O)Nc1nc(C(N)Cc2ccc(Cl)cc2)cs1 (centres undefined)	Peg3 prom inh 93.7 (no result: MITF TRPM1 inh)
Cc1nc(N2N=C(c3ccc(Cl)cc3)CC2c2ccco2)sc1C(=O)N(C)C (centres undefined)	ABHD5-PLIN5 inh 22
CC(c1ccc2c(c1)OCO2)n1c(=S)[nH]c2ccccc2c1=O (centres undefined)	none
CCOc1ccc2[nH]c3c(N4CCc5ccccc5C4)ncnc3c2c1	none (no result: MITF TRPM1 inh)
COc1ccc(CC(=O)Nc2nc(OCCN3CCCC3=O)cnc2-c2cccc(C(F)(F)F)c2)cc1	none (no result: MITF TRPM1 inh)
Cc1csc(NC(=O)c2cc3c(s2)CCCCC3)n1	Peg3 prom inh 57.7, KKLEB tox -63.1
COc1cc2[nH]c(=O)n(CCC(=O)N3CCc4ccccc4C3)c(=O)c2cc1OC	none
C#Cc1ccc(CN2CCN(CCCc3ccccc3)C(CCO)C2)cc1 (centres undefined)	none
CCCCCn1c(N)c(-c2nc3ccccc3s2)c2c([N+](=O)[O-])nn(CC)c(=O)c21	KKLEB tox -58.5, CF NFkB inh 59.0
CCOc1ccc(NC(=O)c2nnn(CC(=O)Nc3ccccc3OCC)c2N)cc1	none
Oc1ccccc1C1SC(c2ccccc2O)SC(c2ccccc2O)S1 (centres undefined)	Peg3 prom inh 105, KKLEB tox -88, CF NFkB inh 91
COc1ccc(-c2oc(=O)c3cc(OC)c(OC)cc3c2-c2ccc3c(c2)OCO3)cc1	none
C/C(=N\NC(=O)c1ccc(Cl)cc1)c1cccs1	none
O=C(COc1ccccc1[N+](=O)[O-])Nc1ccc(N2CCN(C(=O)c3cccs3)CC2)cc1	Peg3 prom inh 104
CCOc1ccc(S(=O)(=O)Nc2cc(SCC(=O)O)c(O)c3ccccc23)cc1	CF NFkB inh 91.1
O=C(CSc1c2c(nc3ccc(Cl)cc13)CCCC2)N1CCN(C(=O)c2ccco2)CC1	CF NFkB inh 54
COc1ccc(NC(=O)C(C2CC2)n2c(=O)c(-c3ccco3)nc3ccccc32)cc1 (centres undefined)	none (no result: Peg3 prom inh, KKLEB tox, CF NFkB inh, MITF TRPM1 inh)
COc1ccc(NC(=O)C(c2ccc(C(F)(F)F)cc2)n2c(=O)c(-c3cc4ccccc4[nH]3)nc3ccccc32)cc1 (centres undefined)	none (no result: Peg3 prom inh, KKLEB tox, CF NFkB inh, MITF TRPM1 inh)
COc1cc(OC)cc(-c2cc3ccc(OC)cc3cn2)c1	KKLEB tox -55.2
O=C(CCC(=O)c1ccccc1)NCc1ccccc1	none
COc1cc(C(=O)OC(C)C(=O)NC2CCCCC2C)c([N+](=O)[O-])cc1OC (centres undefined)	none
